PubChem BioAssay AID624263 (National Center for Advancing Translational Sciences (NCATS), 2012)
About 820 (0.2%) of roughly 410,000 compounds were called active. A call without a number means that no potency is given here. Roughly 2% stayed inconclusive and do not appear here. The call rests on the fitted dose curve; in most records, active means well fitted activation curve with a large enough effect; inconclusive means small, poorly fitted or top-dose-only effect; inactive means flat fitted curve, though single readings scatter; cell line not stated here. This excerpt belongs to a sample that is enriched for actives.

Assay: A Quantitative High throughput Screen to Identify Chemical Modulators of PINK1 Expression; further: nearly all actives have a fitted effect of over 65% in size
Details: PINK1 immunofluorescence, high-content cytometry, 24 h; series mostly up to 76.6 µM
In short: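 Readout is PINK1 immunofluorescence, quantified alongside mitochondrial, cell and nuclear markers by laser-scanning microplate cytometry. Cells from a stable line were exposed to compound titrations (5 concentrations) for 24 hours, with CCCP controls.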
Potency means the concentration at half of the fitted maximal effect.

Row | SMILES | Potency
1 | COc1ccc2oc(=O)c(-c3cn4c(n3)sc3cc(OC)ccc34)cc2c1 | inactive
2 | CCOc1ccc(S(=O)(=O)N2CCN(C(=S)NCC3CCCO3)CC2)cc1 (configuration not stated) | inactive
3 | COc1cc(=O)n2c(c1C(=O)N(C)Cc1nccs1)CCN(Cc1ccc(Cl)cc1)CC2 | inactive
4 | Cc1ccc2c(C)nc(N3CCCC(C(=O)NC(C)(C)CO)C3)nc2c1 (configuration not stated) | inactive
5 | C=COC(=O)N1CCN(/[N+]([O-])=N/Oc2ccc([N+](=O)[O-])cc2[N+](=O)[O-])CC1 | inactive
6 | CN(C)C(=O)[C@@H]1C[C@@H](Sc2nc3ccccc3[nH]2)CN1Cc1ccc(Cl)cc1 | inactive
7 | CO[C@H]1[C@H](NC(=O)C(C)C)c2ccccc2C12CCN(Cc1cnc(N(C)C)s1)CC2 | inactive
8 | COc1ccc(Cl)cc1-c1cc(C(=O)Nc2cc(OC)c(OC)c(OC)c2)[nH]n1 | inactive
9 | Cc1cnc(C(=O)N2CCOc3ccc(CN4CCCC(C(=O)c5cccnc5)C4)cc3C2)[nH]1 (configuration not stated) | inactive
10 | CCOC(=O)c1c(NC(=O)/C=C/c2ccc(OC)cc2)sc2c1CCC(C)C2 (configuration not stated) | inactive
11 | CC(=O)Nc1ccccc1-c1nc(CNC(=O)c2ccc(Cl)cc2)c(C)o1 | inactive
12 | Cc1ccc(C)c(NC(=S)NCC(c2cccnc2)N2CCOCC2)c1 (configuration not stated) | inactive
13 | COc1cccc(C(=O)Nc2ccc3oc(-c4ccc5ccccc5c4)nc3c2)c1 | inactive
14 | COCCn1c(=O)c(-c2ccc(OC)cc2)nc2cnc(Oc3cccc(Cl)c3)nc21 | inactive
15 | O=C1COc2ccc(-c3csc(-c4ccc(Cl)cc4)n3)cc2N1 | inactive
16 | CCOC(=O)N1CCN(Cc2ccc3c(c2)CN(C(=O)c2cccc(-n4cccn4)c2)CCO3)CC1 | inactive
17 | O=C(Nc1ccc2ccccc2c1)Nc1ccc2snnc2c1 | 44.7 µM (active)
18 | CNCCCOc1cc2nc(N3CCCN(C)CC3)nc(NC3CCN(C)CC3)c2cc1OC | inactive
19 | COc1ccc2c(c1)CCc1cnc(-n3ncc(C(=O)NCCN4CCOCC4)c3C)nc1-2 | inactive
20 | Nc1ccc(/C=C/c2ccnc3ccccc23)c([N+](=O)[O-])c1 | inactive
21 | C=C[C@](C)(O)CCC1C(=C)CCC2[C@@](C)(CO)CCC[C@@]12C (some centres not stated) | inactive

Row | SMILES | Potency
22 | Cc1ccc(C)c(NC(=O)C2CC(=O)N(C(C)C)C2)c1 (configuration not stated) | inactive
23 | COc1cc(=O)n2c(c1C(=O)NCc1ccco1)CCN(Cc1ccccc1)CC2 | inactive
24 | FC(F)(F)c1cccc(-c2cn[nH]c2C2CCCN(Cc3cccn3-c3ccccn3)C2)c1 (configuration not stated) | inactive
25 | COc1ccc(CN2CCC3(CCC(CNC(=O)c4ccco4)O3)CC2)cc1OC (configuration not stated) | inactive
26 | O=C(NCCCNc1ccc([N+](=O)[O-])cc1Cl)c1ccccc1F | inactive
27 | CS(=O)(=O)c1ccccc1C(=O)Nc1ccc2sccc2c1 | inactive
28 | Oc1c(Br)cccc1/C=N/Nc1c(F)c(F)c(F)c(F)c1F | 39.8 µM (active)
29 | CC(C)Oc1cc(F)ccc1-c1cc(C(=O)Nc2ccc(F)cc2)[nH]n1 | inactive
30 | CN1CCN(c2ncc3nc(-c4ccc(Cl)cc4)c(=O)n(-c4ccccc4)c3n2)CC1 | inactive
31 | COc1ccc(C(=O)N2CCC3(CC2)CCN(c2ccccn2)CC3)cc1 | inactive
32 | S=c1[nH]c(=S)c2n[nH]nc2[nH]1 | inactive
33 | Cc1c(S(=O)(=O)O)oc2c1C(=O)C(=O)c1c-2ccc2c1CCCC2(C)C | inactive
34 | CC(=O)Nc1cc(C(=O)N2CCc3c(Cl)cccc3C2)cc2ncn(CCc3ccccn3)c12 | inactive
35 | COc1ccccc1CNc1nc(-c2c(C)noc2C)nc2ccccc12 | inactive
36 | CCS(=O)(=O)Nc1cc(C(=O)N2C[C@@H](C)O[C@@H](C)C2)c2c(c1)nc(-c1ccccc1)n2C | inactive
37 | C=CCn1c(C)cc(C2=NNC(=NCC)SC2)c1C | inactive
38 | COc1cc2nc(Cl)nc(NC3CC3)c2cc1OC | inactive
39 | COc1ccc(CN2CCOc3c(cc(-c4ncc(C(F)(F)F)cc4Cl)cc3OCC3CCCO3)C2)c(O)c1 (configuration not stated) | inactive
40 | COc1cccc(CN2CCC3(CC2)c2ccccc2[C@@H](NC(=O)c2ccccc2OC)[C@@H]3O)c1 | inactive
41 | CC(C)N1C[C@@H](NCc2ccccc2O)C[C@H]1C(=O)N1CCN(c2cccc(C(F)(F)F)c2)CC1 | inactive
42 | Cc1ccc(OCC(O)CN2CCN(CC(O)COc3ccc(C)cc3Cl)CC2)c(Cl)c1 (configuration not stated) | 11.2 µM (active)

Row | SMILES | Potency
43 | CC(C)c1cc(C(=O)N2CCOc3ccc(CN4CCC(Oc5cccnc5)CC4)cc3C2)n[nH]1 | inactive
44 | O=c1c(CN2CCOc3ccc(CN4CCC(Oc5cccnc5)CC4)cc3C2)coc2ccccc12 | inactive
45 | COc1ccccc1CNC(=O)C1CCN(C(=O)[C@@H]2Cc3ccccc3CN2)CC1 | inactive
46 | Cc1ccc(NC(=O)Nc2nnc(-c3ccncc3)s2)cc1 | 15.8 µM (active)
47 | O=c1c(-c2ccc(F)cc2)nc2cnc(N3CCOCC3)nc2n1-c1ccccc1 | inactive
48 | Cc1ccc(C(=O)Nc2cccc(-c3nc(CNC(=O)c4ccccc4-n4cccn4)c(C)o3)c2)s1 | inactive
49 | O=C(c1cc(C(F)(F)F)cc(C(F)(F)F)c1)N1CCC[C@@]2(CCN(c3ccccn3)C2)C1 | inactive
50 | O=C(CCN1Cc2ccccc2OC(c2ccccc2)C1)N[C@@H]1CS(=O)(=O)C[C@H]1O (some centres not stated) | inactive
51 | c1ccc(CN2CCN(Cc3ccc4c(c3)CN(Cc3c[nH]c5ccccc35)CCO4)CC2)nc1 | inactive
52 | O=C(Nc1nnc(S(=O)(=O)N2CCOCC2)s1)c1cccc(Br)c1 | inactive
53 | O=C(NNS(=O)(=O)c1ccc(F)cc1)c1ccc([N+](=O)[O-])cc1Cl | inactive
54 | COc1ccccc1CNC(=O)C1CCN(S(=O)(=O)c2ccc3c(c2)OCCO3)CC1 | inactive
55 | COc1cc2nc(N3CCCN(C)CC3)nc(NC3CC3)c2cc1OC | inactive
56 | OC(CBr)C[n+]1cccc2cc(Br)ccc21 (configuration not stated) | inactive
57 | O=C(CCc1ccccc1)Nc1ncc([N+](=O)[O-])s1 | 20 µM (active)
58 | COc1ccc(F)c(CN2CCC3(CCC(CNC(=O)c4ccn(C)n4)O3)CC2)c1 (configuration not stated) | inactive
59 | Cc1ccc(C)c(NC(=S)NNC(=S)Nc2ccc(C(C)C)cc2)c1 | 14.1 µM (active)
60 | C=CCN(CC=C)S(=O)(=O)c1ccc(C(=O)Nc2sc3c(c2C(N)=O)CCCCC3)cc1 | 10 µM (active)
61 | COc1ccc(CN(C)CCn2cc(C(=O)N3CCSCC3)nn2)cc1C | inactive
62 | COC(=O)c1sc(NC(=O)c2csc3c2CCCC3)nc1C | 10 µM (active)
